Several values for one entry are separate records, joined by “and”; a condition that tells them apart may be missing. Identical values can stand only once. This is part of a sample that, as a whole, favours compounds with a hit. Of some 79,000 tested, about 15% had one in any assay. Cut-off read from the data, not from the text of the source: active = growth inhibition above about 70%; inactive = the rest.
Columns and labels:
[1] = NCI Yeast Anticancer Drug Screen. Data for the rad50 strain (AID 155);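 note: 0% = growth of vehicle-only cultures of the same strain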; conditions: S. cerevisiae rad50 strain growth inhibition; at 50.0 µM; active compounds read high
Method in brief: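 Compounds were tested on a yeast strain with an engineered DNA damage repair alteration; the reported value is growth inhibition normalised to vehicle treatment.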

[2] = NCI Yeast Anticancer Drug Screen. Data for the mec2-1 strain (AID 157); conditions: S. cerevisiae mec2-1 strain, at 50.0 µM, active compounds read high
Method in brief: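 Using mec2-1 yeast: add compound, measure growth, express inhibition versus vehicle-treated cultures.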

[3] = NCI Yeast Anticancer Drug Screen. Data for the sgs1 mgt1 strain (AID 161);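 note: 0% = growth of cultures given vehicle only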; conditions: S. cerevisiae sgs1 mgt1 strain, at 50.0 µM, active compounds read high
Method in brief: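 Growth of a repair-deficient yeast mutant was monitored after compound treatment and expressed as inhibition relative to vehicle-treated cultures.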

[4] = NCI Yeast Anticancer Drug Screen. Data for the cln2 rad14 strain (AID 165);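 note: 0% = growth equal to vehicle treated cultures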; conditions: S. cerevisiae cln2 rad14 strain, at 50.0 µM, active compounds read high
Method in brief: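 Yeast strain cln2 rad14, bearing defects in cell cycle control and DNA repair, serves as the test system; values reflect growth inhibition compared with vehicle.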

[5] = NCI Yeast Anticancer Drug Screen. Data for the bub3 strain (AID 167); conditions: S. cerevisiae bub3 mutant strain, at 50.0 µM, active compounds read high
Method in brief: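 Growth of a checkpoint-deficient yeast mutant is measured after compound exposure. Values represent inhibition relative to vehicle.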

[6] = NCI Yeast Anticancer Drug Screen. Data for the mlh1 rad18 strain (AID 175); conditions: S. cerevisiae mlh1 rad18 strain growth inhibition; at 50.0 µM; active compounds read high
Method in brief: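 Steps: expose repair-defective yeast to compound; measure growth; express inhibition against vehicle-treated controls.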

Measured: growth inhibition

CC(=O)OCC1OC(CCC#N)C(OC(C)=O)C(OC(C)=O)C1OC(C)=O (configuration not stated)
inactive: [1] 10.7% and 1.7% | [2] 15.5% and 14.2% | [3] 17.4% and 2.35% | [4] -12% and -1.35% | [5] 9.3% and -4.05% | [6] 13.6% and 11.3%

O=C1NC(=S)S/C1=C/c1ccnc2ccccc12
inactive: [1] 18.2% and 6.7% | [2] 14.8% and 9.3% | [3] 19.4% and -3.1% | [4] 20.9% and -32.1% | [5] 5.45% and -8.75% | [6] 1.25% and -11.6%

O=C(O)C(Cc1ccccc1)Cc1ccccc1
inactive: [1] -11.6% and 20.8% | [2] 4.6% and 3.1% | [3] -14.4% and 9.8% | [4] -40.1% and 29.2% | [5] -22.9% and 43.5% | [6] 3.75% and 35.2%

C1=NCCCN1
inactive: [1] 19.4% and 21.4% | [2] -7.95% and -23.4% | [3] 13.3% and 20.6% | [4] 9.4% and 6.35% | [5] 18.2% and 3% | [6] 22.2% and 18.6%

COC1C(C)OCOC2COCOC21 (configuration not stated)
inactive: [1] 17.4% and -6.3% | [2] 2.2% and -13.2% | [3] 4.15% and -8.6% | [4] 0.5% and -19.8% | [5] 9.05% and -3.8% | [6] 7.4% and -0.45%

CCCCCCCCCCSCC(CO)NC(=O)/C=C/c1c(C)[nH]c(=O)[nH]c1=O (configuration not stated)
inactive: [1] 1.95% and 30.7% | [2] -13.7% and 15.2% | [3] 2.45% and 2% | [4] -27.2% and 14.8% | [5] -14.4% and -14% | [6] 9.55% and -47.1%

CCCCc1c(C)[nH]c(=S)[nH]c1=O
inactive: [1] -6.15% and 5.3% | [2] -14.8% and -14.1% | [3] -4.35% and 0.4% | [4] -6.1% and 13.2% | [5] -0.05% and 15% | [6] -5.45% and 2%

CC(=O)Nc1cccc2c1C(=O)OC2=O
inactive: [1] 8.65% and 1.9% | [2] -3.9% and -0.15% | [3] 5.05% and -16.7% | [4] -6.3% and -20.6% | [5] -1.9% and -0.8% | [6] -8.1% and -4.7%

O=C1OCC/C1=C\c1ccco1
inactive: [1] 9.55% and -9.2% | [2] 2.2% and 3.9% | [3] 6.15% and 9.15% | [4] -19.1% and 10.9% | [5] -6.75% and 17.9% | [6] 10.3% and -6.35%

O=C(O)CC(c1ccccc1)c1ccccc1
inactive: [1] -47.2% and 9.6% | [2] -39% and -5.4% | [3] -2.95% and 2.15% | [4] 3.35% and -3.55% | [5] -30.6% and -21.7% | [6] -28.1% and -0.95%

CC(=O)OC1COC(n2cnc3c(=S)nc[nH]c32)C(OC(C)=O)C1OC(C)=O (configuration not stated)
inactive: [1] 24.2% and -2.35% | [2] -0.1% and -1.6% | [3] 21.3% and -16.4% | [4] 18.4% and -19.2% | [5] 0.7% and 1.65% | [6] 7.35% and -11.9%

O=C1C(c2ccccc2)=C(c2ccccc2)C(c2ccccc2)=C1c1ccccc1
inactive: [1] 36.6% and 12.2% | [2] -3.9% and 8.35% | [3] 15.8% and 25.2% | [4] -14% and -2.4% | [5] 0.25% and 12.2% | [6] 18.7% and 8.9%

CCCC(=O)Oc1ccc(C(C)C)cc1
inactive: [1] 6% and 13.8% | [2] -22.3% and -1.45% | [3] -8.2% and 2.05% | [4] 10.4% and -31.6% | [5] -9.75% and 13.3% | [6] 5.8% and 10.1%

NC(=O)N/N=C/C=C/c1ccccc1
inactive: [1] 18.4% and -1.3% | [2] 12.7% and 3.1% | [3] 6.85% and -6.75% | [4] 7.55% and -20.4% | [5] -0.4% and -14.1% | [6] 5.05% and 6.95%

c1ccc([P+](Cc2ccccc2C[P+](c2ccccc2)(c2ccccc2)c2ccccc2)(c2ccccc2)c2ccccc2)cc1
inactive: [1] -15% and 20.1% | [2] -20.9% and 6.8% | [3] -5.3% and 7.25% | [4] -8.25% and 14.8% | [5] 1.6% and 7.8% | [6] -50% and 12.3%

O=C(O)c1cc(N=Nc2ccc([N+](=O)[O-])cc2)ccc1O
inactive: [1] 51.1% and 26.6% | [2] -34% and 8.2% | [3] -13.7% and 12.2% | [4] 10.2% and -34.8% | [5] 9.75% and 27.4% | [6] 18.2% and 49%

COC(=O)c1cccc2c[n+]3c(cc12)-c1[nH]c2cc(OC)ccc2c1CC3
inactive: [1] 4.55% and 53% | [2] -16.9% and 8.8% | [3] -0.05% and 21.1% | [4] -8.05% and -7.6% | [5] 4.6% and 13.1% | [6] 14.6% and 13.7%
